Sm TGR inh: S. mansoni TGR enzyme inhibition. Q962Y6. purified TGR, DTNB reduction, TNB absorbance 405 nm. Potency, µM (top dose mostly 114 µM), without a hit: at the top dose activity change, negative = inhibition, usual class: inhibitors. 360,000 tested, 3% active; active = well fitted inhibition curve with a large enough effect; inconclusive = small, poorly fitted or top-dose-only effect; inactive = no such curve, though single readings can be large or run the other way; note: potency is the fitted concentration of half-maximal effect; % is set by controls: 0 for no effect and ±100 for the full control effect; nearly all actives have a fitted effect of over 60% in size
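TGR 20 nM + NADPH 100 uM (dispensed conc.), cpd preinc 15 min RT; start with NADPH (500 uM addition) then DTNB (15 mM addition). Kinetic TNB absorbance, 405 nm filter. Four-parameter Hill fit across titration.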
Shiga toxin inh: blocks Shiga toxin action in Vero cells; 290,000 tested, 9.2% active; inhibition, % at 38.7 µM; Vero cells, Shiga toxin protein synthesis inhibition reporter; AID 2315; in the data active = inhibition mostly above about 28%, no sharp cut-off; inactive = mostly below about 43%; note: 0% is about no effect
CHX counter: affects cycloheximide protein synthesis inhibition readout, counter-screen; cell reporter, cycloheximide protein synthesis inhibition counterscreen; max response, %; 300,000 tested, 12% active; AID 2314; in the data active = max response mostly above about 13%, no sharp cut-off; inactive = mostly below about 14%; note: read at 38.3 µM for the half of the compounds with a filed dose; 0% is about no effect
FMDV inh: blocks foot and mouth disease virus; 410,000 tested, 1.2% active; FMDV antiviral cell-based qHTS; Potency, µM (series often up to 57.9 µM), without a hit: top-dose activity change, negative = inhibition, hits mostly inhibitors; calls by dose curve; tested in HEK293T cells; note: read-out not given here; potency is the fitted concentration of half-maximal effect; % is set by controls: 0 for no effect and ±100 for the full control effect; nearly all actives have a fitted effect of over 45% in size
Numbers without * were called inactive; ? = inconclusive; · = no result shown; [ ] = dose if it differs, or a comment. Sampled rows, rich in hits. Any-hit rate of the full collection: about 12%.

SMILES	Sm TGR inh	Shiga toxin inh	CHX counter	FMDV inh
O=C1C(Cl)=C(N2CCCCC2)C(=O)C(Cl)=C1c1cnc(N2CCCCC2)s1	0.25µM*	13	-3	-3%
COC1=C(Nc2ccc(O)cc2)C(=O)c2ccccc2C1=O	?	77*	28*	-9%
CCC(C)(C)n1nnnc1C(c1cc2cc(C)ccc2[nH]c1=O)N1CCCC1 (stereo unspecified)	20µM*	-10	-1	-4%
COc1ccc(C)c2sc(NC(=O)c3ccc(S(=O)(=O)N(C)C)cc3)nc12	0%	·	·	5%
O=c1c(-c2cccs2)nc2cncnc2n1Cc1ccc(F)cc1	·	·	·	-5%
CC(C)Oc1ccccc1C1Nc2ccccc2C(=O)N1c1ccc2c(c1)OCCO2 (stereo unspecified)	2%	71*	54*	-14%
Cc1ccccc1-c1nc(-c2ccc(NC(=O)c3ccc(Br)o3)cc2)no1	2%	57*	27*	-6%
COc1cccc(NC(=O)COc2ccc(C)cc2)c1	0%	63*	37*	22%
O=C(O)c1cc(-c2ccc(Br)s2)nc2ccccc12	0%	34*	17*	50%
CCN(CC)c1nn2c(=O)c(C(=O)NCCc3cccc(C)c3)cnc2s1	1%	·	·	0%
Cc1ccccc1N(Cc1cc(=O)[nH]c2ccccc12)C(=O)CCl	14µM*	0	10	·
O=C(Nc1ccc2c(c1)OCO2)N1CCCc2ccccc21	-16%	85*	35*	-11%
CCOC(=O)C1=C(C)C(c2cccc(Oc3ccccc3)c2)NC(=S)N1 (stereo unspecified)	-12%	6	1	28µM*
Cc1cnc(=O)[nH]c1SCc1ccc(C(F)(F)F)cc1	-2%	-2	25	2%
COc1cc(OC)c(N(C)C(=O)Cn2ncc3c([nH]c4ccccc43)c2=O)cc1Cl	1%	·	·	-26%
COc1ccc(NC(=O)c2cc(-c3ccco3)nc3ccccc23)cc1	·	·	·	-13%
Cc1cc(C)c(S(=O)(=O)NCCc2sc(-c3cccnc3)nc2C)c(C)c1	-10%	·	·	47%
O=C(Cc1ccc2c(c1)OCCO2)Nc1cccc(S(=O)(=O)N2CCOCC2)c1	-15%	·	·	18%
Cc1cc(C)cc(NC(=O)C2COc3ccccc3O2)c1 (stereo unspecified)	·	·	·	-15%
COc1cc(=O)n2c(c1C(=O)N(C)Cc1nonc1C)CCN(C(=O)C1C(C)(C)C1(C)C)CC2	·	·	·	4%
CCOc1ccc(NC(=O)CC2C(=O)N(c3ccc(F)cc3)C(=O)N2CCc2sccc2C)cc1 (stereo unspecified)	-10%	·	·	-13%
CC(=O)c1ccc(OCC(=O)NC2CCCCCC2)cc1	8%	·	·	0%
Cn1c(/C=C(\C#N)C(N)=S)ccc1-c1ccc(Br)cc1	-18%	27	15*	-15%
O=C1CC(Sc2ccc(Cl)cc2)C(=O)N1Cc1ccncc1 (stereo unspecified)	7.1µM*	7	-2	-22%
O=C(COc1ccc(Cl)cc1)NCC(c1cccs1)S(=O)(=O)c1ccc(F)cc1 (stereo unspecified)	-33%	·	·	-27%
SMILES	Sm TGR inh	Shiga toxin inh	CHX counter	FMDV inh
O=C(O)C(Cc1ccc2c(c1)oc1ccccc12)NCP(=O)(O)O (stereo unspecified)	·	-13	10	6%
CN1CCN(C(c2ccc(C(F)(F)F)cc2)c2cc(Cl)c3cccnc3c2O)CC1 (stereo unspecified)	0.63µM*	12	-3	·
O=C(Nc1ccccc1F)C(=O)Nc1cccc2ccccc12	9%	·	28*	68%
CCSC1=N/C(=C\c2ccccc2)C(=O)N1c1ccc(OC)cc1	2%	12	-5	-21%
CN(C)c1ccc(N/C=C/C(=O)c2ccco2)cc1	-24%	91*	49*	-82%
CC(C)(C)C(=O)Nc1sc(-c2ccccc2)cc1C(=O)O	-4%	112*	41*	16%
Oc1cccc(/C=C/c2ccc3cccc(O)c3n2)c1	-16%	128*	37*	-51%
S=C(NCCc1ccccn1)Nc1ccc(Cl)c(Cl)c1	2%	41*	2	64%
N#Cc1c(-c2ccccc2)cc(-c2ccc(O)cc2)nc1N	-22%	8	-1	-29%
CCOc1cc(/C=N/NC(=O)c2ccc(CN3CCOCC3)cc2)ccc1OC	·	-10	2	?
O=C(OCc1nc2ccccc2c(=O)[nH]1)c1cccs1	8%[11.4 µM]	44	19*	36%
FC(F)Oc1ccc(-c2csc(=Nc3cccnc3)n2CC2CCCO2)cc1 (stereo unspecified)	-23%	3	2	8.9µM*
Cc1ccccc1NC(=O)Cc1ccccc1	0%	-1	-2	-2%

Screening results (PubChem BioAssay)
